Compounds without any hit were thinned out: in the full panel of roughly 83,000, 20% have a hit.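 In brief: 96-well plates, 48 h treatment, single concentration, percent growth endpoint.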 Values without a mark were called inactive. Active and inactive are the calls of the source. How the source made its calls: active means growth percent below 10; inactive means the rest.

Our source for the growth values is PubChem BioAssay (NCI).

Some test systems named below: HCT-15 colon; HT29 colon; SNB-75 CNS; SNB-19 CNS; U251 CNS; PC-3 prostate; SK-MEL-5 melanoma; UACC-62 melanoma; LOX IMVI melanoma; SK-MEL-28 melanoma.
What all share (test): NCI-60 one-dose screen, 48 h (100 = growth as untreated, 0 = no growth, -100 = all killed)

As to `COc1ccc(OC)c(Cn2cc(C#N)c(N)c2C(=O)c2ccc(Br)cc2)c1`, the growth in the experiment on HCT-15 colon (10 µM unless noted) is 26.2%; in the experiment on HT29 colon (10 µM unless noted), 4.97% (active); in the experiment on SNB-75 CNS (10 µM unless noted) it was 50.4%; in the experiment with SNB-19 CNS (10 µM unless noted), 55.3%; in the experiment with U251 CNS (10 µM unless noted), 26.3%; in the experiment with PC-3 prostate (10 µM unless noted), 66%. The growth was 26.6% with SK-MEL-5 melanoma (10 µM unless noted), 29.9% in the experiment on UACC-62 melanoma (10 µM unless noted), 49.6% in the experiment with LOX IMVI melanoma (10 µM unless noted) and 54.3% with SK-MEL-28 melanoma (10 µM unless noted).

Take `Cc1ccc(C(=O)Nc2cc(-c3ccccc3)cc(C(F)(F)F)c2)cc1C#Cc1cnc2cccnn12`: the growth in the experiment on HCT-15 colon (10 µM unless noted) was 57.7%; in the experiment on HT29 colon (10 µM unless noted), 34.8%; with SNB-75 CNS (10 µM unless noted), 112%; with SNB-19 CNS (10 µM unless noted), 92.3%; in the experiment on U251 CNS (10 µM unless noted) it was 74.9%; with PC-3 prostate (10 µM unless noted), 65.8%. Moreover, the growth is 26% with SK-MEL-5 melanoma (10 µM unless noted), 46.1% in the experiment with UACC-62 melanoma (10 µM unless noted), 39.4% in the experiment on LOX IMVI melanoma (10 µM unless noted) and 52.9% in the experiment with SK-MEL-28 melanoma (10 µM unless noted).

`COc1ccc2c(c1)C(Sc1ccc(F)cc1)c1c(nc(N)c(C#N)c1N)O2` (stereo not given): the growth in the experiment on HCT-15 colon (10 µM unless noted) was 80.6%; with HT29 colon (10 µM unless noted) it was 94.3%; with SNB-75 CNS (10 µM unless noted), 66.5%; in the experiment with SNB-19 CNS (10 µM unless noted), 79.7%; in the experiment on U251 CNS (10 µM unless noted), 82%; with PC-3 prostate (10 µM unless noted), 55.1%. Further, the growth was 91.2% in the experiment on SK-MEL-5 melanoma (10 µM unless noted), 74.1% with UACC-62 melanoma (10 µM unless noted), 60.9% in the experiment with LOX IMVI melanoma (10 µM unless noted) and 112% in the experiment on SK-MEL-28 melanoma (10 µM unless noted).

As for `COc1cc(/C=N/NC(=O)c2ccc(OCc3nc4ccc(C)cc4[nH]3)cc2)cc(OC)c1OC`, the growth in the experiment on HCT-15 colon (10 µM unless noted) was 38.9%; in the experiment with HT29 colon (10 µM unless noted), 18.9%; in the experiment on SNB-75 CNS (10 µM unless noted) it was 135%; with SNB-19 CNS (10 µM unless noted) it was 66.2%; in the experiment on U251 CNS (10 µM unless noted), 29%; in the experiment on PC-3 prostate (10 µM unless noted) it was 49.7%. Besides, the growth is 18.3% in the experiment with SK-MEL-5 melanoma (10 µM unless noted), 29.9% with UACC-62 melanoma (10 µM unless noted), 40.4% in the experiment on LOX IMVI melanoma (10 µM unless noted) and 39.4% in the experiment on SK-MEL-28 melanoma (10 µM unless noted).

Regarding `CS(=O)(=O)Nc1cc(-c2ccc3ncnc(N4CCc5cc(F)c(Cl)cc54)c3c2)cnc1Cl`, the growth was 7.55% (active) in the experiment with HCT-15 colon (10 µM unless noted); 19.7% with HT29 colon (10 µM unless noted); -17.7% (active) with SNB-75 CNS (10 µM unless noted); 27% in the experiment on SNB-19 CNS (10 µM unless noted); 17.8% in the experiment on U251 CNS (10 µM unless noted); 12.9% with PC-3 prostate (10 µM unless noted). The growth in the experiment on SK-MEL-5 melanoma (10 µM unless noted) is -72.8% (active); in the experiment on UACC-62 melanoma (10 µM unless noted), -43.2% (active); with LOX IMVI melanoma (10 µM unless noted) it was -29.2% (active); in the experiment on SK-MEL-28 melanoma (10 µM unless noted), -0.47% (active).

As to `CC/C(=C(\c1ccc(O)cc1)c1ccc(OCCN(C)C(=O)CCOCCNC(=O)c2ccc3c(c2)CN([C@@H]2CCC(=O)NC2=O)C3=O)cc1)c1ccccc1`, the growth was 110% with HCT-15 colon (1 µM); 103% in the experiment with HCT-15 colon (10 µM); 95% in the experiment on HT29 colon (1 µM); 89% with HT29 colon (10 µM); 59% in the experiment on SNB-75 CNS (1 µM); 64.2% in the experiment on SNB-75 CNS (10 µM). The growth with SNB-19 CNS (1 µM) was 92.7%; in the experiment on SNB-19 CNS (10 µM), 90.1%; with U251 CNS (1 µM), 95.3%; with U251 CNS (10 µM), 92.6%; with PC-3 prostate (1 µM), 54.2%; in the experiment on PC-3 prostate (10 µM), 52.9%. Further, the growth in the experiment on SK-MEL-5 melanoma (1 µM) was 95.4%; in the experiment with SK-MEL-5 melanoma (10 µM), 87.9%; with UACC-62 melanoma (1 µM) it was 95.9%; in the experiment on UACC-62 melanoma (10 µM), 95%; in the experiment on LOX IMVI melanoma (1 µM), 104%; in the experiment with LOX IMVI melanoma (10 µM) it was 94.4%. The growth in the experiment with SK-MEL-28 melanoma (1 µM) and with SK-MEL-28 melanoma (10 µM) was 102% each time.

Consider `CC/C(=C(\c1ccc(O)cc1)c1ccc(OCCN(C)C(=O)COCCNC(=O)Cc2ccc3c(c2)CN([C@@H]2CCC(=O)NC2=O)C3=O)cc1)c1ccccc1`, for which the growth in the experiment with HCT-15 colon (1 µM) was 110%; in the experiment with HCT-15 colon (10 µM) it was 99.5%; in the experiment on HT29 colon (1 µM), 110%; with HT29 colon (10 µM), 80.1%; in the experiment with SNB-75 CNS (1 µM), 44.9%; in the experiment on SNB-75 CNS (10 µM), 4.63% (active). Moreover, the growth in the experiment with SNB-19 CNS (1 µM) was 64.8%; with SNB-19 CNS (10 µM), 49.8%; in the experiment on U251 CNS (1 µM), 97.4%; in the experiment on U251 CNS (10 µM), 80%; with PC-3 prostate (1 µM), 26.7%; in the experiment with PC-3 prostate (10 µM), 18.7%. Moreover, the growth in the experiment with SK-MEL-5 melanoma (1 µM) is 83.7%; in the experiment with SK-MEL-5 melanoma (10 µM), 31.8%; with UACC-62 melanoma (1 µM) it was 93.4%; in the experiment on UACC-62 melanoma (10 µM), 77.8%; with LOX IMVI melanoma (1 µM) it was 101%; with LOX IMVI melanoma (10 µM), 90.4%. The growth in the experiment with SK-MEL-28 melanoma (1 µM) was 90.4%; with SK-MEL-28 melanoma (10 µM), 57%.

`O=Cc1cncc(-c2ccc3ncnc(N4CCc5cc(F)c(Cl)cc54)c3c2)c1`: the growth was 18.7% in the experiment on HCT-15 colon (10 µM unless noted); 56.6% in the experiment with HT29 colon (10 µM unless noted); -12.6% (active) with SNB-75 CNS (10 µM unless noted); 49.5% in the experiment on SNB-19 CNS (10 µM unless noted); 48.5% in the experiment with U251 CNS (10 µM unless noted); 23.6% in the experiment on PC-3 prostate (10 µM unless noted). Moreover, the growth was 19.5% with SK-MEL-5 melanoma (10 µM unless noted), 13.4% in the experiment with UACC-62 melanoma (10 µM unless noted), 20.8% in the experiment on LOX IMVI melanoma (10 µM unless noted) and 44.2% with SK-MEL-28 melanoma (10 µM unless noted).

`Cc1ccc(/C=C/C(=O)c2ccc(S(=O)(=O)NCCNc3nc(N(C)C)nc(N4CCOCC4)n3)cc2)cc1`: the growth was 46.1% in the experiment with HCT-15 colon (10 µM unless noted); 37.3% in the experiment with HT29 colon (10 µM unless noted); 59.5% in the experiment on SNB-75 CNS (10 µM unless noted); 79.1% in the experiment on SNB-19 CNS (10 µM unless noted); 42.7% with U251 CNS (10 µM unless noted); 57.4% with PC-3 prostate (10 µM unless noted). Also, the growth in the experiment with SK-MEL-5 melanoma (10 µM unless noted) was 89%; with UACC-62 melanoma (10 µM unless noted) it was 72.6%; with LOX IMVI melanoma (10 µM unless noted), 42.1%; in the experiment with SK-MEL-28 melanoma (10 µM unless noted), 90.7%.

On to `Cc1cccc(NCC(=O)N2CCN(c3ncnc4c3cnn4-c3ccccc3)CC2)c1`, for which the growth was 72.9% in the experiment on HCT-15 colon (10 µM unless noted); 83.5% with HT29 colon (10 µM unless noted); 53.5% with SNB-75 CNS (10 µM unless noted); 88.9% in the experiment with SNB-19 CNS (10 µM unless noted); 87.1% with U251 CNS (10 µM unless noted); 70% with PC-3 prostate (10 µM unless noted). Also, the growth in the experiment with SK-MEL-5 melanoma (10 µM unless noted) was 37.5%; in the experiment on UACC-62 melanoma (10 µM unless noted) it was 34.6%; in the experiment with LOX IMVI melanoma (10 µM unless noted), 53.8%; in the experiment with SK-MEL-28 melanoma (10 µM unless noted), 59%.

As to `CCc1ccccc1-c1nc(CN[C@@H]2C[C@@H]3C[C@H]([C@H]2C)C3(C)C)c(C)o1`, the growth in the experiment with HCT-15 colon (10 µM unless noted) was -71.2% (active); in the experiment with HT29 colon (10 µM unless noted), -73.8% (active); in the experiment on SNB-75 CNS (10 µM unless noted), -68.1% (active); with SNB-19 CNS (10 µM unless noted), -81.7% (active); in the experiment with U251 CNS (10 µM unless noted) it was -61.9% (active); in the experiment with PC-3 prostate (10 µM unless noted), -54.3% (active). Further, the growth is -94.3% (active) in the experiment on SK-MEL-5 melanoma (10 µM unless noted), -88.3% (active) in the experiment on UACC-62 melanoma (10 µM unless noted), -94.4% (active) in the experiment with LOX IMVI melanoma (10 µM unless noted) and -80.3% (active) with SK-MEL-28 melanoma (10 µM unless noted).
